# In all, about 310,000 compounds went through this assay and about 14,000 (4.5%) showed an effect of 50% or more. Effects have a minus sign here. Shown is part of a subset that was picked to be rich in strong results.
# Target: human ether-à-go-go-related gene (hERG) potassium channel (human, UniProt Q12809)
# Test: primary screen, population patch clamp on CHO cells stably expressing hERG; higher = less effect of the substance
# 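Also: peak tail current of the secondary pulse compared with the same well before compound.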
# Sequence of human ether-à-go-go-related gene (hERG) potassium channel (Q12809 whole entry, looked up): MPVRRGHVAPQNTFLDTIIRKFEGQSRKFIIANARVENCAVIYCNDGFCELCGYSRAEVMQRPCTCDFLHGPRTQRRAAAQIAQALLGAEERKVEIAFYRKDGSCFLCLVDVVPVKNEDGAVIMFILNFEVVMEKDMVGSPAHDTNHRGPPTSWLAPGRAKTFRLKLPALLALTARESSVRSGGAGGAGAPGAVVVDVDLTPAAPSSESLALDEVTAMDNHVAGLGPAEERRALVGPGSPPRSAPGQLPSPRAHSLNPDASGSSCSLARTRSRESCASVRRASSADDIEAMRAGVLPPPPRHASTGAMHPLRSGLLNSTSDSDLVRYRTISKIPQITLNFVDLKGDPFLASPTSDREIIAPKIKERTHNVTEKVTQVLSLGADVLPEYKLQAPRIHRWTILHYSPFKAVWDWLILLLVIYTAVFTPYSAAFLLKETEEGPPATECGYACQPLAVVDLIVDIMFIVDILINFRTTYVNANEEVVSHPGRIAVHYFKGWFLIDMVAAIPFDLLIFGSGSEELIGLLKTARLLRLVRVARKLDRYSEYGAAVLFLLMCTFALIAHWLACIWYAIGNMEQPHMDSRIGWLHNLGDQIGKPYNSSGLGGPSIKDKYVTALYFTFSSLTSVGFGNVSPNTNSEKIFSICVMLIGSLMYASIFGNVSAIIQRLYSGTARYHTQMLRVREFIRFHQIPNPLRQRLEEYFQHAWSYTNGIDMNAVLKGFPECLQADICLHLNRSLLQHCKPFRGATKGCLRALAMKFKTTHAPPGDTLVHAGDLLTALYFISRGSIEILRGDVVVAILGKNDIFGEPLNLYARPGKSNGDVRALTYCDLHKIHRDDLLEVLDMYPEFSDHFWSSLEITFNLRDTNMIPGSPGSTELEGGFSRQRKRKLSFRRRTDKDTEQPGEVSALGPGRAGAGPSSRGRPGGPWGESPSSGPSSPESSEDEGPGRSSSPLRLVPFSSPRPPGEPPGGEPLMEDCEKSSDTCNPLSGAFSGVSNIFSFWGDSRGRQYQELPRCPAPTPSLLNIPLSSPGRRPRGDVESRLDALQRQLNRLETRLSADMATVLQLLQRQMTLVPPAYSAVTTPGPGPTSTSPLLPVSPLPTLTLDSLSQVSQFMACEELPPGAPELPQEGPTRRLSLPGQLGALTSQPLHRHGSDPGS
row,SMILES,"hERG current change (%, negative = inhibition) at 10uM"
1,COc1ccc(CN2CCCC(C(=O)N3CCc4ccccc4C3)C2)cc1OC (stereo not drawn),-62%
2,COc1ccc(CCCC(=O)N/N=C\c2cccs2)cc1,27.2%
3,Cc1c(C(N)=O)sc(N)c1C(=O)OC(C)C,9.72%
4,COc1ccc(NC(=O)C(=O)NCCN2CCN(C(=O)C(c3ccccc3)c3ccccc3)CC2)cc1,-20.8%
5,COCCN1CCN(Cc2cn[nH]c2-c2cc3ccccc3o2)CC1,-6.62%
6,COc1ccc(-c2cn3c(C)c(C(=O)NC(C)C)sc3n2)cc1,6.65%
7,Cc1ccc(NC(=O)CC(=O)Nc2ccc(C)c(C)c2)cc1C,11.7%
8,Cc1ccc(/C=C2/SC(=S)N(CCCC(=O)Nc3cc([N+](=O)[O-])ccc3O)C2=O)cc1,13.1%
9,NC(=O)CCn1c(C(=O)c2cccc([N+](=O)[O-])c2)c2ccccc2[n+]1[O-],4.25%
10,CCOc1ccc(C(=O)Nc2nc(C)cc(C)n2)cc1[N+](=O)[O-],-49.6%
11,COCCn1nnnc1CN(CCc1ccc(OC)c(OC)c1)Cc1cc2ccc(C)cc2[nH]c1=O,-42.8%
12,CC(=O)Nc1ccc(S(=O)(=O)N(c2cccnc2)S(=O)(=O)c2ccc(NC(C)=O)cc2)cc1,-3.89%
13,CCCCSc1nnc(CCC)n1N,-2.49%
14,COCCNCC(=O)NC12CC3CC(CC(C3)C1)C2,8.91%
15,CCCCN1C=CC(=C2C(=O)c3ccccc3C2=O)C=C1,-1.69%
16,c1ccc(-c2nc3ccccn3c2NCc2ccc3c(c2)OCO3)cc1,-36.1%
17,O=[N+]([O-])c1cccc(NNS(=O)(=O)c2ccccc2F)c1,-29.4%
18,CC(=O)c1cccc(NC(=O)COC(=O)c2ccccc2C)c1,-14.4%
19,N#Cc1c(N)sc(=S)c2c1CCN(Cc1ccccc1)C2,-5.46%
20,CC(=O)Nc1c([N+](=O)[O-])cc(C)c(Cl)c1[N+](=O)[O-],6.22%
21,Clc1c(CSc2nc3ccccc3o2)nc2ccccn12,-20.4%

row,SMILES,"hERG current change (%, negative = inhibition) at 10uM"
1,Cc1cc(Cl)ccc1C1=CC(=O)C[C@H](c2ccc(F)cc2)C1,15.7%
2,CCOc1ccc(NC(=NCc2ccc3c(c2)OCO3)SC2CC(=O)N(c3ccc(OCC)cc3)C2=O)cc1 (stereo not drawn),-1.29%
3,O=C(c1cc(-c2ccccc2Cl)nc2ccccc12)N1CCN(c2ccccc2O)CC1,-22.6%
4,Cc1ccc(OCC(=O)NCCN2CCCC2)cc1.Cl,2.48%
5,COC(=O)c1cccc(Nc2ncnc3ccc(C)cc23)c1,-20.9%
6,COc1ccc(N(C(=O)/C=C/c2ccccc2)C2=CC3CCC(C2)N3C)cc1.Cl (stereo not drawn),-74.6%
7,Cc1cc(C)nc(NC(=O)CSc2nc3ccccc3s2)n1,2.88%
8,c1ccc2nc3c(nc2c1)c1ccccc1n3CCN1CCOCC1,-48.5%
9,O=C(c1cccs1)N1CCN(S(=O)(=O)c2ccccc2)CC1,-6.98%
10,O=c1c2cc([N+](=O)[O-])ccc2nc(CN2CCN(c3ccccn3)CC2)n1-c1ccccc1F,-28.3%
11,Nc1nc(Sc2ncccc2[N+](=O)[O-])n[nH]1,3.27%
12,Cc1ccccc1N(CC(=O)NC1CCCC1)C(=O)CS(=O)CC(=O)Nc1ccc2c(c1)OCO2 (stereo not drawn),-8.74%
13,CC(C)(C)CC(C)(C)NCC(=O)Nc1c2c(nc3ccccc13)CCC2.O=C(O)C(=O)O,-3.35%
14,CC1CCCCN1CC(O)COCc1ccccc1.Cl (stereo not drawn),5.66%
15,CCOc1cc(NC(=O)c2ccccn2)c(OCC)cc1NC(=O)c1cccc(C)c1,8.7%
16,O=C(C1CCC(=O)N(C2CCCC2)C1)N1CCN(c2ccccc2Cl)CC1 (stereo not drawn),-15.8%
17,COc1ccc(-n2ccc(=O)c3c2CCCC3=O)cc1,13.5%
18,CCC1(c2ccc(F)cc2)NC(=O)N(CC(=O)N2c3ccccc3CC2C)C1=O (stereo not drawn),-12.9%
19,C=CCn1c(C)nnc1SCC(=O)Nc1nccs1,16.6%
20,CC(C)N1CCN(Cc2cccc3c2OCO3)CC1CCO (stereo not drawn),-0.928%
21,O=C(CN(C1CCCCC1)S(=O)(=O)c1ccc(Cl)cc1)NCc1ccncc1,-69.8%

row,SMILES,"hERG current change (%, negative = inhibition) at 10uM"
1,O=C(CCN1C(=O)c2ccccc2C1=O)N1CCN(C(=O)c2ccccc2)CC1,0.00878%
2,c1ccc(Cn2c(SCc3nc4ccccc4s3)nnc2-c2ccco2)cc1,-34.1%
3,O=C(CN1CCCCCCC1)N/N=C/c1ccc([N+](=O)[O-])o1,-52.1%
4,CCOC(=O)c1sc(=S)n(-c2ccc(OC)cc2)c1N,15.2%
5,c1cc2c3c(cccc3c1)C(N1CCOCC1)=N2,-31%
6,Cc1ccc2nc(Cl)c3cc(C(=O)NCCCN4CCCC4)sc3c2c1,-10.3%
7,CN1CCN(/C=C2\SC(=S)NC2=O)CC1,11.6%
8,Cc1ccccc1-c1cc(C(=O)N/N=C/c2cccnc2)c2ccccc2n1,-3.87%
9,CC(C(=O)N1CCCc2c1c(=O)oc1ccc(O)cc21)N1CCc2ccccc2C1 (stereo not drawn),-56.5%
10,O=C1c2ccccc2C(=O)N1C(CO)C(O)c1ccc([N+](=O)[O-])cc1 (stereo not drawn),-5.29%
11,O=C(C1CCCCC1)N1CCN(c2ccnc3cc(Cl)ccc23)CC1,-66.1%
12,CN(Cc1ccc(F)cc1)C(=O)c1cccc(S(=O)(=O)N2CCN(c3ccc(F)cc3)CC2)c1,-34.6%
13,C=C(C)COc1ccc(-c2[nH]ncc2Oc2ccccc2OC)c(O)c1,-55.2%
14,Cc1cc(C)c(CN2CCC(n3nccc3NC(=O)CCOc3ccccc3)CC2)cc1C,-26.1%
15,Cc1cc(C)c2cc(CN(CCN(C)C)C(=O)Nc3ccccc3Cl)c(=O)[nH]c2c1,-55.3%
16,O=C(C1CC(=O)N(c2ccc(F)cc2)C1)N1CCOCC1 (stereo not drawn),1.27%
17,CCOc1ccc(NC(=O)Nc2ccon2)cc1,16.7%
18,OCCOCCn1c(C(CO)Nc2nc(-c3ccc(F)cc3)cs2)nc2ccccc21 (stereo not drawn),-29.4%
19,Cc1ccc2[nH]c(=O)c(CN(CCCN(C)C)C(=O)Nc3cccc(Cl)c3)cc2c1,-53.6%
20,COc1ccc(C(=O)Nc2ccnn2C2CCN(Cc3cnn(C)c3)CC2)cc1,6.81%
21,O=C(c1cc(-c2ccccc2)nc2ccccc12)N1N=C(C(F)F)CC1(O)C(F)F (stereo not drawn),-13.2%

row,SMILES,"hERG current change (%, negative = inhibition) at 10uM"
1,CC(C)C(NC(=O)c1ccccc1)C(=O)OCC(=O)N1CCN(c2ccccc2)CC1 (stereo not drawn),-2.47%
2,CCOc1ccc(CN2CCCC(CO)(Cc3ccccc3F)C2)cc1 (stereo not drawn),-64.8%
3,CC(=O)c1nn(-c2cccc(Br)c2)cc1C(=O)c1ccc(Br)cc1,12.7%
4,COc1ccc(N2CCN(C3CCCN(Cc4cccc(C(C)=O)c4)C3)CC2)cc1 (stereo not drawn),-30.2%
5,COc1ccc(/C=N/n2cnc3c(sc(=S)n3-c3ccccc3)c2=O)cc1,13.4%
6,COc1ccc(-c2cc(C)no2)cc1S(=O)(=O)N1CCN(c2ccc([N+](=O)[O-])cc2)CC1,-76.2%
7,C=CCNC(=S)NCC1COc2ccccc2O1 (stereo not drawn),19.6%
8,CC1CC(C)CN(C(=O)COC(=O)c2cc([N+](=O)[O-])ccc2N2CCOCC2)C1 (stereo not drawn),-54.7%
9,COc1ccc(/C=N/NC(=O)c2ccc(F)cc2)cc1CN1CCc2cc(OC)c(OC)cc2C1C (stereo not drawn),-88.3%
10,CCOc1ccc(S(=O)(=O)NC(C)C(=O)NCc2ccc3c(c2)OCO3)cc1 (stereo not drawn),2.83%
11,CC(=O)Nc1ccc(S(=O)(=O)N2CCN(c3nc(NC4CCCC4)c4ccccc4n3)CC2)cc1,-75.8%
12,CC(=O)NS(=O)(=O)c1ccc(NC(=O)c2ccc(NC(=O)c3cccs3)cc2)cc1,2.48%
13,O=C(N/N=C/c1ccco1)c1ccc(NC(=O)C2CC2)cc1,18.2%
14,N#CCSc1nnc(COc2ccccc2)n1-c1ccccc1,-10.7%
15,CC(C)C(NC(=O)OCc1ccccc1)C(=O)OCC(=O)N1CCCCC1 (stereo not drawn),-7.36%
16,COc1ccc(C(=O)NCC(=O)OCC(=O)NC(=O)c2ccc(C(C)(C)C)cc2)cc1OC,-23.7%
17,N[C@@]12CCc3nonc3[C@]1(O)CC(c1ccccc1)=[N+]2[O-],-0.645%
18,O=C(NCCCc1ccccc1)C1CCN(c2nnc(-n3cccc3)s2)CC1,-27%
19,CCOC(=O)C1(Cc2cccc(OC)c2)CCCN(C(=O)c2cc(C)oc2C)C1 (stereo not drawn),-6.37%
20,COC(=O)c1ccc(/C=N/OCC(=O)NCc2ccc(F)cc2)cc1,17.9%
21,O=C(Cc1ccc([N+](=O)[O-])cc1)N/N=C/c1ccco1,-15.3%
